Some test systems named below: SK-MEL-2 melanoma; EKVX NSCLC; SN12C renal; UO-31 renal; TK-10 renal; ACHN renal; CAKI-1 renal; A498 renal; MOLT-4 leukemia; SR leukemia; RPMI-8226 leukemia; OVCAR-8 ovarian; OVCAR-5 ovarian; OVCAR-4 ovarian; SK-OV-3 ovarian; IGROV1 ovarian; OVCAR-3 ovarian; HS 578T breast; NCI/ADR-RES ovarian; CCRF-CEM leukemia.
Holding throughout (assay): NCI-60 one-dose screen, 48 h (100 = growth as untreated, 0 = no growth, -100 = all killed)
Common to all, as to details: 10 µM unless noted

Compounds without any hit were thinned out: in the full panel of roughly 83,000, 20% have a hit.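 Values shown are percent growth following 48 h exposure of cells in 96-well plates to a single concentration of compound; below 10 was considered active.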 Values without a mark were called inactive. The source made the active and inactive calls.

Turning to `N#Cc1c(N)nn(C(=O)c2ccc(NC(=O)c3ccccn3)cc2)c1-c1ccc(Cl)cc1`, the growth in the assay with SK-MEL-2 melanoma was 79.3%; in the assay with EKVX NSCLC, 49.2%; with SN12C renal it was 35%; in the assay on UO-31 renal it was 54.3%; in the assay with TK-10 renal, 24.6%; in the assay with ACHN renal it was 12.9%. Further, the growth in the assay on CAKI-1 renal is 26%; in the assay on A498 renal, 51.1%; with MOLT-4 leukemia, 52.9%; in the assay with SR leukemia, 50%; in the assay with RPMI-8226 leukemia it was 43.6%; with OVCAR-8 ovarian, 18.4%. The growth in the assay on OVCAR-5 ovarian was 62.7%; in the assay with OVCAR-4 ovarian, -2.76% (active); with SK-OV-3 ovarian, 67.2%; with IGROV1 ovarian, 11.1%; in the assay with OVCAR-3 ovarian, 6.15% (active); in the assay with HS 578T breast it was 28.6%. The growth in the assay on NCI/ADR-RES ovarian was 28.5%.

With `N#Cc1c(-c2ccccn2)[nH]c(=S)[nH]c1=O`, the growth in the assay on SK-MEL-2 melanoma is 93.7%; in the assay on EKVX NSCLC, 101%; in the assay with SN12C renal, 112%; with UO-31 renal, 84.6%; in the assay on TK-10 renal it was 94.3%; in the assay with ACHN renal it was 108%. In addition, the growth in the assay with CAKI-1 renal was 98.8%; in the assay with A498 renal, 89.6%; with MOLT-4 leukemia, 99.3%; in the assay with SR leukemia, 95.4%; in the assay with RPMI-8226 leukemia, 112%; with OVCAR-8 ovarian, 109%. Also, the growth is 94.6% with OVCAR-5 ovarian; 119% in the assay with OVCAR-4 ovarian; 104% in the assay with SK-OV-3 ovarian; 110% in the assay with IGROV1 ovarian; 105% in the assay on OVCAR-3 ovarian; 109% in the assay with HS 578T breast. For the same compound, the growth in the assay on NCI/ADR-RES ovarian is 109%.

Take `Cc1cc[c-]cc1.Fc1c[c-]c(-c2ccccn2)c(F)c1.[Pt+2].c1ccc(P(C[PH+](c2ccccc2)c2ccccc2)c2ccccc2)cc1`: the growth in the assay with SK-MEL-2 melanoma was 4.88% (active); with EKVX NSCLC, 7.66% (active); in the assay on SN12C renal it was 6.18% (active); in the assay on UO-31 renal, 11.4%; with TK-10 renal, 31.5%; in the assay with ACHN renal it was -1.88% (active). Besides, the growth in the assay with CAKI-1 renal was 0.998% (active); with A498 renal it was 9.17% (active); in the assay on MOLT-4 leukemia, 10.7%; with SR leukemia it was 16.8%; in the assay with RPMI-8226 leukemia, -4.4% (active); with OVCAR-8 ovarian, 11%. The growth in the assay on OVCAR-5 ovarian was 23.6%; in the assay on OVCAR-4 ovarian, -2.01% (active); with SK-OV-3 ovarian, -3.95% (active); in the assay on IGROV1 ovarian, 23.5%; in the assay on OVCAR-3 ovarian, 12.9%; in the assay with HS 578T breast it was 39.6%. Besides, the growth with NCI/ADR-RES ovarian is 87.3%.

For the compound `CNS(=O)(=O)c1n[nH]nc1-c1cc(C(C)(C)C)c(O)c(C(C)(C)C)c1`, the growth was 104% with SK-MEL-2 melanoma; 89.8% in the assay on EKVX NSCLC; 103% in the assay on SN12C renal; 84.2% in the assay with UO-31 renal; 111% in the assay on TK-10 renal; 98.7% with ACHN renal. Besides, the growth is 95.1% with CAKI-1 renal; 100% in the assay with A498 renal; 96.9% in the assay on MOLT-4 leukemia; 98.6% in the assay on SR leukemia; 96.2% in the assay on RPMI-8226 leukemia; 100% in the assay with OVCAR-8 ovarian. The growth in the assay with OVCAR-5 ovarian is 111%; with OVCAR-4 ovarian, 100%; in the assay on SK-OV-3 ovarian, 92.9%; in the assay with IGROV1 ovarian, 103%; in the assay with OVCAR-3 ovarian, 112%; in the assay on HS 578T breast, 102%. Further, the growth in the assay with NCI/ADR-RES ovarian is 105%.

With `Cn1c2c(c3ccc(Cl)c(Cl)c31)C(C#N)C1(CCNCC1)NC2=O` (configuration not stated), the growth was 11.5% in the assay with SK-MEL-2 melanoma; 46.2% in the assay with EKVX NSCLC; 44.2% with SN12C renal; 31.7% in the assay with UO-31 renal; 38.3% with TK-10 renal; 26.8% in the assay with ACHN renal. For the same compound, the growth with CAKI-1 renal is 29.6%; with A498 renal, 44.9%; in the assay on MOLT-4 leukemia, 15.6%; with SR leukemia, 13.6%; in the assay on RPMI-8226 leukemia, 14.2%; in the assay with OVCAR-8 ovarian, 67.8%. Besides, the growth is 62.1% in the assay with OVCAR-5 ovarian; 53.5% in the assay with OVCAR-4 ovarian; 68.7% in the assay with SK-OV-3 ovarian; -19.3% (active) with IGROV1 ovarian; 48.1% with OVCAR-3 ovarian; 35.1% with HS 578T breast. In addition, in the assay with NCI/ADR-RES ovarian, the growth was 68.5%.

For the compound `O=c1cc(C2NNC(=S)N2)c2ccc3ccccc3c2o1` (configuration not stated), the growth in the assay on SK-MEL-2 melanoma was 106%; with EKVX NSCLC, 64.5%; with SN12C renal, 100%; in the assay on UO-31 renal, 70.6%; with TK-10 renal, 126%; in the assay on ACHN renal, 94.7%. The growth in the assay with CAKI-1 renal is 85.1%; in the assay on A498 renal it was 88.1%; in the assay with MOLT-4 leukemia, 102%; with SR leukemia it was 97.8%; in the assay with RPMI-8226 leukemia, 74.8%; in the assay with OVCAR-8 ovarian, 97.4%. Moreover, the growth in the assay with OVCAR-5 ovarian is 109%; with OVCAR-4 ovarian, 101%; with SK-OV-3 ovarian, 97.2%; in the assay with IGROV1 ovarian it was 76.8%; in the assay with OVCAR-3 ovarian, 106%; with HS 578T breast it was 71%. The growth in the assay on NCI/ADR-RES ovarian is 101%.

As to `CC1OC(O[C@H]2/C=C/C=C/C=C/C=C/C=C/C=C/C=C/[C@H](C)[C@@H](O)[C@@H](C)[C@H](C)OC(=O)CC(O)CC(O)CCC(O)C(O)CC(O)C[C@]3(O)C[C@H](O)C(C(=O)O)C(C2)O3)C(O)[C@H](N)C1O` (some centres not stated), the growth in the assay on SK-MEL-2 melanoma is 57.6%; in the assay on EKVX NSCLC, -14.3% (active); with SN12C renal, -84.1% (active); with UO-31 renal, -94.3% (active); in the assay on TK-10 renal it was -40.7% (active); in the assay on ACHN renal it was -80.3% (active). For the same compound, the growth with CAKI-1 renal was 36.1%; in the assay on A498 renal, 9.81% (active); in the assay on CCRF-CEM leukemia, 36.8%; in the assay with OVCAR-8 ovarian it was 23.8%; in the assay on OVCAR-5 ovarian it was -21% (active); in the assay on SK-OV-3 ovarian it was 38%. For the same compound, the growth in the assay on IGROV1 ovarian is 16.6%; with OVCAR-3 ovarian, -42.3% (active); in the assay on HS 578T breast it was -18.7% (active); in the assay with NCI/ADR-RES ovarian it was -29.9% (active).

For the compound `O=c1[nH]ccc2nc(N3CCC(O)CC3)nc(Nc3ccc(N4CCOCC4)cc3)c12`, the growth in the assay on SK-MEL-2 melanoma is 69.3%; with EKVX NSCLC, 89%; in the assay on SN12C renal, 37.8%; with UO-31 renal, 38.2%; in the assay with TK-10 renal, 82.1%; in the assay with ACHN renal, 55.5%. Further, the growth in the assay on CAKI-1 renal is 26.3%; in the assay on A498 renal, 57.9%; in the assay with CCRF-CEM leukemia it was 70.6%; in the assay with OVCAR-8 ovarian, 85.5%; in the assay with OVCAR-5 ovarian, 42.6%; in the assay with OVCAR-4 ovarian, 112%. In addition, the growth was 14.9% in the assay with SK-OV-3 ovarian; 47.3% with IGROV1 ovarian; 101% in the assay with OVCAR-3 ovarian; 45.7% in the assay with HS 578T breast; 95.2% in the assay on NCI/ADR-RES ovarian.

The record behind these values is PubChem BioAssay (NCI).
